Measured values: PubChem BioAssay AID1159580 (chemical genetic matrix, 2015)
In all, about 5,500 compounds went through this assay and about 2,000 (36%) were called active. Not shown: some 18% with an inconclusive outcome. Rule as the data show it: active = normalized growth mostly below about 0.91 (no sharp cut-off); inconclusive = no clear call, values can overlap the other calls; inactive = mostly above about 0.92. Some of the results follow.

Assay: chemical genetic growth profiling, strain panel (AID 1159580);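 also: tested at 20 µM; growth read once vehicle control cultures reached saturation at 30 °C; 1 = growth at the plate median or of vehicle wells; lower values mean less growth of the strain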
Conditions: growth OD

Measured: normalized growth

C[C@H]1COc2c(N3CCN(C)CC3)c(F)cc3c(=O)c(C(=O)O)cn1c23
inactive: S. cerevisiae deletion strains, locus YJR075W, strain HOC1, active compounds read low 0.991 | S. cerevisiae deletion strains, locus YKL009W, strain mrt4, active compounds read low 1.01 | S. cerevisiae deletion strains, locus YKL068W, active compounds read low 1 | S. cerevisiae deletion strains, locus YKL085W, strain MDH1 (second series), active compounds read low 1.01 | S. cerevisiae deletion strains, locus YKL085W, strain MDH1, active compounds read low 1.01 | S. cerevisiae deletion strains, locus YKL160W, strain elf1, active compounds read low 1.01 | S. cerevisiae deletion strains, locus YKL190W, strain CNB1, active compounds read low 0.998 | S. cerevisiae deletion strains, locus YKR001C, strain vps1, active compounds read low 1.03 | S. cerevisiae deletion strains, locus YKR026C, strain gcn3, active compounds read low 1.02 | S. cerevisiae deletion strains, locus YKR091W, strain srl3, active compounds read low 1.03 | S. cerevisiae deletion strains, locus YLL001W, strain dnm1, active compounds read low 1.04 | S. cerevisiae deletion strains, locus YLL026W, active compounds read low 1.03 | S. cerevisiae deletion strains, locus YLL041C, strain sdh2, active compounds read low 1.02 | S. cerevisiae deletion strains, locus YLR027C, strain aat2, active compounds read low 1.03 | S. cerevisiae deletion strains, locus YLR039C, strain RIC1, active compounds read low 1.01 | S. cerevisiae deletion strains, locus YLR058C, strain SHM2, active compounds read low 1.01 | S. cerevisiae deletion strains, locus YLR102C, strain apc9, active compounds read low 1.01 | S. cerevisiae deletion strains, locus YLR113W, strain HOG1, active compounds read low 1.03 | S. cerevisiae deletion strains, locus YLR221C, strain rsa3, active compounds read low 0.984 | S. cerevisiae deletion strains, locus YLR258W, strain gsy2, active compounds read low 1.02 | S. cerevisiae deletion strains, locus YLR262C, strain YPT6 (second series), active compounds read low 1.02 | S. cerevisiae deletion strains, locus YLR262C, strain YPT6, active compounds read low 1.01 | S. cerevisiae deletion strains, locus YLR268W, strain sec22, active compounds read low 1 | S. cerevisiae deletion strains, locus YLR320W, strain mms22, active compounds read low 1.02 | S. cerevisiae deletion strains, locus YLR330W, strain CHS5, active compounds read low 1 | S. cerevisiae deletion strains, locus YLR342W, strain FKS1 (second series), active compounds read low 0.984 | S. cerevisiae deletion strains, locus YLR342W, strain FKS1, active compounds read low 1.03 | S. cerevisiae deletion strains, locus YLR357W, strain rsc2, active compounds read low 1.02 | S. cerevisiae deletion strains, locus YLR370C, strain arc18, active compounds read low 1.03 | S. cerevisiae deletion strains, locus YLR371W, strain rom2, active compounds read low 1 | S. cerevisiae deletion strains, locus YLR384C, strain iki3, active compounds read low 1.03 | S. cerevisiae deletion strains, locus YLR418C, strain cdc73, active compounds read low 1.02 | S. cerevisiae deletion strains, locus YML016C, strain PPZ1, active compounds read low 1.01 | S. cerevisiae deletion strains, locus YML032C, strain rad52, active compounds read low 0.965 | S. cerevisiae deletion strains, locus YML120C, strain ndi1, active compounds read low 1.01 | S. cerevisiae deletion strains, locus YML124C, strain tub3, active compounds read low 1.02 | S. cerevisiae deletion strains, locus YMR058W, strain fet3, active compounds read low 1.02 | S. cerevisiae deletion strains, locus YMR078C, strain ctf18, active compounds read low 1.02 | S. cerevisiae deletion strains, locus YMR125W, strain sto1, active compounds read low 1.02 | S. cerevisiae deletion strains, locus YMR129W, active compounds read low 1.03 | S. cerevisiae deletion strains, locus YMR205C, strain PFK2, active compounds read low 0.985 | S. cerevisiae deletion strains, locus YMR223W, strain ubp8, active compounds read low 1.01 | S. cerevisiae deletion strains, locus YMR231W, strain pep5, active compounds read low 1.03 | S. cerevisiae deletion strains, locus YMR263W, strain SAP30, active compounds read low 0.991 | S. cerevisiae deletion strains, locus YMR307W, strain GAS1, active compounds read low 1.04 | S. cerevisiae deletion strains, locus YNL067W, strain RPL9B, active compounds read low 1 | S. cerevisiae deletion strains, locus YNL071W, strain lat1, active compounds read low 1 | S. cerevisiae deletion strains, locus YNL128W, strain TEP1, active compounds read low 0.975 | S. cerevisiae deletion strains, locus YNL153C, strain GIM3, active compounds read low 1 | S. cerevisiae deletion strains, locus YNL183C, strain NPR1, active compounds read low 0.97 | S. cerevisiae deletion strains, locus YNL209W, strain ssb2, active compounds read low 1.01 | S. cerevisiae deletion strains, locus YNL233W, strain BNI4, active compounds read low 1.01 | S. cerevisiae deletion strains, locus YNL248C, strain rpa49, active compounds read low 1.03 | S. cerevisiae deletion strains, locus YNL250W, strain rad50, active compounds read low 1.01 | S. cerevisiae deletion strains, locus YNL271C, strain bni1, active compounds read low 1.01 | S. cerevisiae deletion strains, locus YNL298W, strain CLA4, active compounds read low 1.02 | S. cerevisiae deletion strains, locus YNL307C, strain MCK1, active compounds read low 1.03 | S. cerevisiae deletion strains, locus YNL322C, strain KRE1 (second series), active compounds read low 1.03 | S. cerevisiae deletion strains, locus YNL322C, strain KRE1, active compounds read low 0.999 | S. cerevisiae deletion strains, locus YNR049C, strain mso1, active compounds read low 1.01 | S. cerevisiae deletion strains, locus YNR052C, strain pop2, active compounds read low 1.02 | S. cerevisiae deletion strains, locus YOL006C, strain TOP1, active compounds read low 1.05 | S. cerevisiae deletion strains, locus YOL012C, strain htz1 0.78 | S. cerevisiae deletion strains, locus YOL147C, strain pex11, active compounds read low 1.01 | S. cerevisiae deletion strains, locus YOR001W, strain rrp6, active compounds read low 1.02 | S. cerevisiae deletion strains, locus YOR061W, strain CKA2, active compounds read low 1.01 | S. cerevisiae deletion strains, locus YOR069W, strain VPS5, active compounds read low 0.995 | S. cerevisiae deletion strains, locus YOR070C, strain gyp1, active compounds read low 1.02 | S. cerevisiae deletion strains, locus YOR080W, strain dia2, active compounds read low 1.04 | S. cerevisiae deletion strains, locus YOR083W, strain WHI5, active compounds read low 1.03 | S. cerevisiae deletion strains, locus YOR106W, strain vam3, active compounds read low 1.01 | S. cerevisiae deletion strains, locus YOR136W, strain idh2, active compounds read low 1.02 | S. cerevisiae deletion strains, locus YOR144C, strain elg1, active compounds read low 1.01 | S. cerevisiae deletion strains, locus YOR184W, strain ser1, active compounds read low 1.02 | S. cerevisiae deletion strains, locus YOR231W, strain MKK1, active compounds read low 0.996 | S. cerevisiae deletion strains, locus YOR265W, strain rbl2, active compounds read low 1.03 | S. cerevisiae deletion strains, locus YOR270C, strain vph1, active compounds read low 1.07 | S. cerevisiae deletion strains, locus YOR290C, strain snf2, active compounds read low 1.03 | S. cerevisiae deletion strains, locus YOR316C, strain cot1, active compounds read low 1.02 | S. cerevisiae deletion strains, locus YPL051W, strain arl3, active compounds read low 1.03 | S. cerevisiae deletion strains, locus YPL055C, strain LGE1, active compounds read low 0.997 | S. cerevisiae deletion strains, locus YPL078C, strain atp4, active compounds read low 1.02 | S. cerevisiae deletion strains, locus YPL106C, strain sse1, active compounds read low 0.991 | S. cerevisiae deletion strains, locus YPL240C, strain hsp82, active compounds read low 1.01 | S. cerevisiae deletion strains, locus YPL241C, strain CIN2, active compounds read low 1.01 | S. cerevisiae deletion strains, locus YPL256C, strain CLN2, active compounds read low 0.958 | S. cerevisiae deletion strains, locus YPR119W, strain clb2, active compounds read low 1.01 | S. cerevisiae deletion strains, locus YPR141C, strain kar3, active compounds read low 1.02 | S. cerevisiae deletion strains, locus YPR163C, strain tif3, active compounds read low 1.03 | S. cerevisiae deletion strains, locus YPR167C, strain met16, active compounds read low 1.02 | S. cerevisiae deletion strains, strain wtn01, active compounds read low 1.01 | S. cerevisiae strains, strain wild type, active compounds read low 0.981
